# Records with an inconclusive call do not appear. The source made the active and inactive calls. The call rests on the fitted dose curve; in most records, active means well fitted inhibition curve with a large enough effect; inconclusive means small, poorly fitted or top-dose-only effect; inactive means no such curve, though single readings can be large or run the other way.
# Test: Confirmatory fluorescence-based thiol-reactive (MSTI) qHTS assay for identification of artifact compounds
# Settings: MSTI thiol-reactivity probe, 1 h; series mostly up to 39.2 µM; activity change, negative = inhibition: at the top concentration
# From the text: PI: Alexander Tropsha Ph.D. UNC Eshelman School of Pharmacy University of North Carolina, Chapel Hill, North Carolina Hits from high-throughput screening (HTS) of chemical libraries are often false positives due to their interference with the assay detection technology. In response to this problem, we generated the largest publicly available library of chemical liabilities and developed a free webtool to predict HTS artifacts, both of which are described herein. More specifically, we generated, curated, and integrated HTS datasets for thiol reactivity, redox activity, and luciferase (firefly and nano) activity. Using these curated datasets, we developed and validated several Quantitative Structure-Interference Relationship (QSIR) models to predict nuisance behavior. […] These models were employed for virtual profiling of the National Center for Advancing Translational Science's (NCATS) in-house library, and 256 compounds for each assay were selected for the experimental validation of nuisance behavior. The BA for these external predictions ranged from 58 to 78% for compounds within the applicability domains of the models. […] The models developed in this study, along with aggregation models previously developed by our group (SCAM Detective) were implemented in "Liability Predictor," an online tool which may be used as part of chemical library design or for triaging HTS hits. Both the models and the curated datasets are publicly available at https://liability.mml.unc.edu/.
# PROTOCOL TABLE SEQUENCE No. (e.g., 1, 2, 3, etc.); PARAMETER (e.g., Cells, Incubation, Reagent, etc.); VALUE; DESCRIPTION. 1; Reagent; 4 uL; […]. 2; Compounds and control; 16 nL; Kalypsis pin tool (Wako USA) equipped with a 1536-well pin head. 3; Incubation; 1 hour. 4; Detection; Fluorescence, ViewLux microplate reader, 525 nm excitation, 598 nm emission. NOTES (numbers refer to Sequence numbers above) 1. Assays determining (E)-2-(4-mercaptostyryl)-1,3,3-trimethyl-3H-indol-1-ium (MSTI) reactivity were performed as previously described in the literature with modifications for the quick identification of compounds reacting with thiol. In brief, 4 uL of MSTI or positive control Acetyl-MSTI (final concentrations of 4 uM and 4 uM, respectively) in assay buffer (2% DMSO in 1X PBS pH 7.4) was dispensed into all wells of a 1536-well assay plate (solid-bottom black plate; Greiner Bio One, Monroe, NC). 2. A Wako Pin-tool (Wako Automation, Richmond, VA) was used to transfer 16 nL of compounds (consisting of 7-plates in qHTS format, final concentration range 18.3 nM to 114 uM) or control MLS001163887 (final concentration range 1.22 nM to 40 uM). 3. Plates were centrifuged (121xg, 15 seconds) and incubated for 1 hour at room temperature protected from light. 4. Samples were read for fluorescence (Ex/Em = 525(20)/598(25) nm) on a ViewLux CCD imager (PerkinElmer). Data were normalized to Acetyl-MSTI (0% activity) and MSTI (100% activity) and the resulting percent inhibition data were fitted to a 4-parameter Hill equation using NCATS in-house software.
# Potency means the concentration at half of the fitted maximal effect.
Structure (SMILES),"activity change, negative = inhibition",Potency
CCOc1ccccc1NC(=O)CSc1nc2c(oc3ccccc32)c(=O)n1-c1ccc(F)cc1,96.4% (inactive),–
CC(C)=CCC/C(C)=C/C=O,-2.35% [at 78.4 µM] (inactive),–
COc1ccc(C2C(C(=O)Nc3ccccc3)=C(C)Nc3c(C(=O)Nc4ccccc4)cnn32)cc1 (stereo not given),128% (inactive),–
COc1cccc(N2CCN(c3c4c(nc5nncn35)CCC4)CC2)c1,29.3% (inactive),–
COc1ccccc1C(CC(=O)Nc1ccc(F)cc1)c1ccccc1 (stereo not given),283% [at 78.4 µM] (inactive),–
COc1ccc(N2C(=O)CSC23C(=O)N(CC(N)=O)c2ccccc23)cc1 (stereo not given),23.4% (inactive),–
CCc1cccc(NC(=O)CN2CCCN(Cc3cccc(C)c3)S2(=O)=O)c1,107% (inactive),–
COc1ccc(NC(=O)C(=O)Nc2ccc3nc4n(c(=O)c3c2)CCCCC4)c(OC)c1,122% (inactive),–
Cc1cc(C)cc(NC(=O)CSc2oc(-c3cccs3)nc2S(=O)(=O)c2ccccc2)c1,195% (inactive),–
CC/C=C/C/C=C/C/C=C/CCCCCCCC(=O)OCC,-15% [at 78.4 µM] (inactive),–
COc1ccc(N2C(=O)NC(NS(=O)(=O)c3ccc(Cl)cc3)(C(F)(F)F)C2=O)cc1 (stereo not given),4.2% (inactive),–
CC(C)c1cnc2c(c1SCC(=O)Nc1cccc([N+](=O)[O-])c1)c(=O)n(C)c(=O)n2C,8.16% (inactive),–
COc1ccc(Nc2nc(Nc3ccc(OC)cc3OC)nc(N3CCOCC3)n2)c(OC)c1,–,6.12 µM (active)
O=C(NCCSc1c(-c2ccc(Br)cc2)[nH]c2ccccc12)c1ccc(S(=O)(=O)N2CCOCC2)cc1,248% (inactive),–
Cc1ccccc1C(=O)N1CCc2cc(-c3nc(NC(=O)Cc4ccccc4)sc3C)ccc21,83.2% (inactive),–
Cc1ccc(-c2nnc(Nc3cccc(O)c3)c3ccccc23)cc1S(=O)(=O)N1CCN(C)CC1,36.6% (inactive),–
CN(Cc1ccccc1)c1ncnc2c1nc1n2CCCC1,90% (inactive),–
CCOC(=O)CN(Cc1ccccc1)C(C(=O)NC1CCCCC1)c1ccc(C)cc1 (stereo not given),-13.9% (inactive),–
COc1ccc(C(=O)NCC(=O)OCC(=O)c2cccc3ccccc23)cc1,106% (inactive),–
COC(=O)c1cc(NC(=O)c2ccc3c(c2)NC(=O)c2ccccc2S3)cc(C(=O)OC)c1,428% (inactive),–

Structure (SMILES),"activity change, negative = inhibition",Potency
Cc1c(C(=O)Nc2ccc(-n3c(C)nc4ccccc4c3=O)cc2)cccc1[N+](=O)[O-],104% (inactive),–
Cc1c(C(=O)OCCOc2ccccc2)[nH]c2c1C(=O)CC(c1ccccc1)C2 (stereo not given),433% (inactive),–
COc1ccccc1Cc1nc2ccccc2nc1SCC(=O)Nc1c(C)cccc1C,5.83% (inactive),–
Cc1ccc(NC(=O)NCC2CCN(Cc3cccc(Cl)c3)CC2)cc1Cl,92.1% (inactive),–
O=C(COCc1cc(-c2cccs2)on1)NCc1ccc(Cl)cc1,259% (inactive),–
COc1ccc(NC(=O)N2CCc3c(sc4c3CCCC4)C2c2ccccc2OC)cc1 (stereo not given),-7.93% (inactive),–
CCOc1ccc(NC(=O)CSc2nnc3scc(-c4ccccc4)n23)cc1,166% (inactive),–
O=C(Nc1nc(-c2ccccc2)cs1)c1ccccc1[N+](=O)[O-],–,2.44 µM (active)
Cc1cn(C2CCC(CO)O2)c(=O)[nH]c1=O (stereo not given),11.8% (inactive),–
COc1cccc(CN2CCCN(Cc3ccc(F)cc3)S2(=O)=O)c1,74.8% (inactive),–
O=C(/C=C/c1ccc(O)c(O)c1)OC1C[C@](O)(C(=O)O)C[C@@H](O)[C@H]1O (stereo not given in full),0.358% (inactive),–
Fc1ccc(-c2cc(-c3ccc(F)cc3)c3c(n2)-c2cc(F)ccc2OC3)cc1,153% (inactive),–
COc1ccc(-c2[nH]ncc2C(=O)NCc2cccc(OC)c2)cc1,51.6% (inactive),–
COCCn1c(=N)c(C(=O)NC2CCCC2)cc2c(=O)n3cc(C)ccc3nc21,27.1% (inactive),–
Cc1cc(N[S+](=O)([O-])c2ccc(NC(=O)Cc3ccc(Cl)nc3)cc2)no1,20.7% (inactive),–
O=C(NCCN1CCCCC1)c1ccc(Cn2c(SCc3ccc(F)cc3)nc3cccnc32)cc1,91.6% (inactive),–
Nc1c(N=Nc2ccc([N+](=O)[O-])cc2)c(S(=O)(=O)O)cc2cc(S(=O)(=O)O)c(/C=C/c3ccccc3)c(O)c12,–,0.0612 µM (active)
O=C(NCc1ccccc1)C1(C(F)(F)F)C/C(=C\CCO)CCCO1 (stereo not given),-3.94% (inactive),–
C/C(=C\c1ccc2c(c1)OCO2)C1Nc2cccc3cccc(c23)N1,–,3.07 µM (active)
Clc1ccccc1CNc1ncnc2nc[nH]c12,32.4% (inactive),–
